Activity calls are given as the source filed them. Rule for the calls: active = hit-call score of the fitted dose curve at least 0.9, where 1 is the maximum; inactive = score below 0.9.
Assays:
Details in all cases: mRNA level, 48 h; actives raise or lower the signal
[1] = read-out: growth arrest and DNA damage 45 (GADD45A), GADD45A (gene 1647); experiment: LTEA_HepaRG_GADD45A: Life Technologies and Expression Analysis (LTEA) Assay for growth arrest and DNA damage 45 (GADD45A) using HepaRG (AID 2283458)
Procedure, shortened: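 GADD45A expression was measured by TaqMan qRT-PCR against three housekeeping genes (ACTB, GAPDH, POLR2A) after 48 h treatment of HepaRG cells. Eight-point half-log series up to 100 uM in 0.5% DMSO, run in duplicate.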

[2] = read-out: Forkhead box O3 (FOXO3), FOXO3 (gene 2309); experiment: LTEA_HepaRG_FOXO3: Life Technologies and Expression Analysis (LTEA) Assay for Forkhead box O3 (FOXO3) using HepaRG (AID 2283459)
Procedure, shortened: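 FOXO3 transcript measured by qRT-PCR (normalized to ACTB, GAPDH, POLR2A) after 48 h exposure of HepaRG cells in serum-free induction medium. Duplicates, eight half-log concentrations up to 100 uM, 0.5% DMSO; gain or loss fitted against DMSO.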

[3] = read-out: ABC Transporter (ABCB1), ABCB1 (gene 5243); experiment: LTEA_HepaRG_ABCB1: Life Technologies and Expression Analysis (LTEA) Assay for ABC Transporter (ABCB1) using HepaRG (AID 2283460)
Procedure, shortened: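 ABCB1 transcript level measured by TaqMan qRT-PCR against three housekeeping genes after 48 h chemical exposure of differentiated HepaRG cells. Top concentration 100 uM, half-log steps, eight points, 0.5% DMSO vehicle; bidirectional fit relative to DMSO.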

[4] = read-out: growth arrest and DNA damage 45 (GADD45B), GADD45B (gene 4616); experiment: LTEA_HepaRG_GADD45B: Life Technologies and Expression Analysis (LTEA) Assay for growth arrest and DNA damage 45 (GADD45B) using HepaRG (AID 2283461)
Procedure, shortened: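 qRT-PCR read-out (Fluidigm TaqMan, housekeeping-normalized) of mRNA change in human HepaRG cells after 48 h chemical exposure; 8-point curve, top 100 uM, half-log steps, 0.5% DMSO vehicle; gain or loss fitted relative to DMSO baseline.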

[5] = read-out: ABC Transporter (ABCC3), ABCC3 (gene 8714); experiment: LTEA_HepaRG_ABCC3: Life Technologies and Expression Analysis (LTEA) Assay for ABC Transporter (ABCC3) using HepaRG (AID 2283462)
Procedure, shortened: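 qRT-PCR read-out of ABCC3 transcript, normalized to three housekeeping genes (ACTB, GAPDH, POLR2A), after 48 h chemical exposure of human HepaRG cells. Eight half-log concentrations, highest 100 uM, in 0.5% DMSO; gain or loss fitted relative to DMSO baseline.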

[6] = read-out: ABC Transporter (ABCB11), ABCB11 (gene 8647); experiment: LTEA_HepaRG_ABCB11: Life Technologies and Expression Analysis (LTEA) Assay for ABC Transporter (ABCB11) using HepaRG (AID 2283463)
Procedure, shortened: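 ABCB11 transcript levels quantified by TaqMan qRT-PCR against three housekeeping genes after 48 h chemical exposure of HepaRG cultures. Concentrations up to 100 uM in half-log steps, 0.5% DMSO vehicle; both induction and suppression scored.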

[7] = read-out: ABC Transporter (ABCC2), ABCC2 (gene 1244); experiment: LTEA_HepaRG_ABCC2: Life Technologies and Expression Analysis (LTEA) Assay for ABC Transporter (ABCC2) using HepaRG (AID 2283464)
Procedure, shortened: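 qRT-PCR (TaqMan, Fluidigm array) read-out of ABCC2 mRNA, normalized to three housekeeping genes. Differentiated HepaRG cells were treated 48 h in serum-free induction medium with 8-point half-log series from 100 uM in 0.5% DMSO; curves fitted bidirectionally relative to DMSO.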

[8] = read-out: Broad substrate specificity ATP-binding cassette transporter ABCG2 (Homo sapiens) (UniProt Q9UNQ0); experiment: LTEA_HepaRG_ABCG2: Life Technologies and Expression Analysis (LTEA) Assay for ABC Transporter (ABCG2) using HepaRG (AID 2283465)
Procedure, shortened: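 ABCG2 transcript was quantified by TaqMan qRT-PCR against three housekeeping genes in HepaRG cells. Cells were treated in duplicate for 48 h across an 8-point half-log series up to 100 uM, with 0.5% DMSO vehicle. Gain or loss versus DMSO was fit.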

[9] = read-out: Alkaline Phosphatase, Placental (ALPP) gene, ALPP (gene 250); experiment: LTEA_HepaRG_ALPP: Life Technologies and Expression Analysis (LTEA) Assay for Alkaline Phosphatase, Placental (ALPP) gene using HepaRG (AID 2283468);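 for AC50: differentiated human HepaRG liver cells in serum-free induction medium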
Procedure, shortened: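 qRT-PCR readout of ALPP mRNA (Fluidigm TaqMan), normalized to ACTB/GAPDH/POLR2A, after 48 h chemical exposure of HepaRG cells; 8-point half-log series, top 100 uM, 0.5% DMSO vehicle. Bidirectional curve fit versus DMSO baseline.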

[10] = read-out: Bcl-2 (BAD) gene, BAD (gene 572); experiment: LTEA_HepaRG_BAD: Life Technologies and Expression Analysis (LTEA) Assay for Bcl-2 (BAD) gene using HepaRG (AID 2283469)
Procedure, shortened: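 Read-out: qRT-PCR of BAD mRNA, normalized to three housekeeping genes. Human HepaRG cultures got 48 h chemical exposure in 0.5% DMSO, duplicate eight-point half-log series topping at 100 uM. Gain or loss of signal fitted versus DMSO vehicle.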

[11] = read-out: Bcl-2 (BAX) gene, BAX (gene 581); experiment: LTEA_HepaRG_BAX: Life Technologies and Expression Analysis (LTEA) Assay for Bcl-2 (BAX) gene using HepaRG (AID 2283470)
Procedure, shortened: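 Gene expression measured by Fluidigm qRT-PCR with three housekeeping genes for normalisation. HepaRG cells, plated 48 h beforehand, treated 48 h at up to 100 uM (8-point, half-log) in 0.5% DMSO. Bidirectional fitting versus DMSO.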

[12] = read-out: adenosine kinase (ADK) gene, ADK (gene 132); experiment: LTEA_HepaRG_ADK: Life Technologies and Expression Analysis (LTEA) Assay for adenosine kinase (ADK) gene using HepaRG (AID 2283471)
Procedure, shortened: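 Read-out is ADK transcript level measured by qRT-PCR and normalised to three housekeeping genes. Cells are human HepaRG, dosed for 48 h at up to 100 uM in 0.5% DMSO. Gain or loss of signal is fitted against DMSO controls.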

[13] = read-out: Alpha-fetoprotein (AFP) gene, AFP (gene 174); experiment: LTEA_HepaRG_AFP: Life Technologies and Expression Analysis (LTEA) Assay for Alpha-fetoprotein (AFP) gene using HepaRG (AID 2283472)
Procedure, shortened: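 AFP transcript measured by TaqMan qRT-PCR with three housekeeping genes for normalization, after 48 h chemical treatment of HepaRG cells (top 100 uM, half-log steps, 0.5% DMSO). Gain or loss fitted against vehicle.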

BCL2L11 (gene 10018) = experiment: LTEA_HepaRG_BCL2L11: Life Technologies and Expression Analysis (LTEA) Assay for Bcl-2 (BCL2L11) gene using HepaRG (AID 2283473)
Procedure, shortened: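 HepaRG, 48 h exposure, 8-pt half-log series from 100 uM in 0.5% DMSO, duplicates; qRT-PCR (Fluidigm TaqMan) for BCL2L11, housekeeping-normalized; bidirectional curve fit relative to DMSO baseline.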

[14] = read-out: Apolipoprotein A-V (APOA5) gene, APOA5 (gene 116519); experiment: LTEA_HepaRG_APOA5: Life Technologies and Expression Analysis (LTEA) Assay for Apolipoprotein A-V (APOA5) gene using HepaRG (AID 2283474)
Procedure, shortened: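 HepaRG, 48 h chemical exposure in serum-free induction medium, 8-pt half-log series (top 100 uM), 0.5% DMSO vehicle, duplicates. Readout: APOA5 mRNA by qRT-PCR, housekeeping-normalized; bidirectional fit vs DMSO baseline.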

[15] = read-out: Apoptosis regulator Bcl-2 (Homo sapiens) (UniProt P10415); experiment: LTEA_HepaRG_BCL2: Life Technologies and Expression Analysis (LTEA) Assay for Bcl-2 gene using HepaRG (AID 2283475)
Procedure, shortened: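 qRT-PCR of BCL2 transcript, normalized to three housekeeping genes (ACTB, GAPDH, POLR2A), after 48 h chemical exposure of HepaRG cells; concentrations top 100 uM with half-log dilutions, 0.5% DMSO vehicle, duplicates; changes up or down fitted relative to vehicle.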

[16] = read-out: Bcl-2 (BID) gene, BID (gene 637); experiment: LTEA_HepaRG_BID: Life Technologies and Expression Analysis (LTEA) Assay for Bcl-2 (BID) gene using HepaRG (AID 2283476)
Procedure, shortened: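 Duplicate 48 h treatments of HepaRG cells in serum-free induction medium spanned 100 uM downward in half-log steps, 0.5% DMSO. Transcript change quantified by qRT-PCR against three housekeeping genes, fitted up or down versus DMSO.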

Caspase-3 (Homo sapiens) = Caspase-3 (Homo sapiens) (UniProt P42574); experiment: LTEA_HepaRG_CASP3: Life Technologies and Expression Analysis (LTEA) Assay for cysteine-aspartic acid protease (CASP3) using HepaRG (AID 2283477)
Chain of Caspase-3 (Homo sapiens) (P42574 whole entry, looked up): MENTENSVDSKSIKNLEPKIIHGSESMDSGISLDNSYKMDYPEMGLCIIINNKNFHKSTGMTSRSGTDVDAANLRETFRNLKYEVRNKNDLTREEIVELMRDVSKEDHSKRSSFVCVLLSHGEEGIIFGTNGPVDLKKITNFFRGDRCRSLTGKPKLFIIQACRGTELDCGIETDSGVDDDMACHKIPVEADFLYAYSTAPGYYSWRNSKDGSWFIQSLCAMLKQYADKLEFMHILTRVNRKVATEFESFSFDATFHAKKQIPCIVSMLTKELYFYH
Procedure, shortened: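 HepaRG, 48 h exposure, 8 conc. (top 100 uM, half-log steps, duplicate), 0.5% DMSO vehicle; qRT-PCR of CASP3 transcript, housekeeping-normalised (ACTB/GAPDH/POLR2A); bidirectional curve fit vs DMSO baseline.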

[17] = read-out: Peroxisomal acyl-coenzyme A oxidase 1 (ACOX1) gene, ACOX1 (gene 51); experiment: LTEA_HepaRG_ACOX1: Life Technologies and Expression Analysis (LTEA) Assay for Peroxisomal acyl-coenzyme A oxidase 1 (ACOX1) gene using HepaRG (AID 2283467)
Procedure, shortened: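 ACOX1 transcript levels were quantified by TaqMan qRT-PCR against three housekeeping genes after 48 h chemical exposure of differentiated human HepaRG cells. Exposure used eight half-log steps topping at 100 uM, 0.5% DMSO vehicle, in duplicate. Bidirectional curve fits were made relative to DMSO.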

[18] = read-out: ATP-citrate lyase (ACLY), ACLY (gene 47); experiment: LTEA_HepaRG_ACLY: Life Technologies and Expression Analysis (LTEA) Assay for ATP-citrate lyase (ACLY) using HepaRG (AID 2283466)
Procedure, shortened: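 ACLY mRNA quantified by qRT-PCR on Fluidigm arrays against three housekeeping genes, after 48 h chemical treatment of HepaRG cells (top concentration 100 uM, half-log steps, 0.5% DMSO vehicle). Up- or down-regulation fitted relative to DMSO.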

Measured: AC50

Chain of Apoptosis regulator Bcl-2 (Homo sapiens) (P10415 whole entry, looked up): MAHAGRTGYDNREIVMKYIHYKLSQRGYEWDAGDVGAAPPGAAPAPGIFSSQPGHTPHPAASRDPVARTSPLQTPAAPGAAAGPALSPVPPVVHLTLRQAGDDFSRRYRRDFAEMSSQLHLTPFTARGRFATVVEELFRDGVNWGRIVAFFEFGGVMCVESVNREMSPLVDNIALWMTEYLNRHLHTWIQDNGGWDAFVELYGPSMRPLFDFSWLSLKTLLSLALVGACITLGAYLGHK
Chain of Broad substrate specificity ATP-binding cassette transporter ABCG2 (Homo sapiens) (Q9UNQ0 whole entry, looked up): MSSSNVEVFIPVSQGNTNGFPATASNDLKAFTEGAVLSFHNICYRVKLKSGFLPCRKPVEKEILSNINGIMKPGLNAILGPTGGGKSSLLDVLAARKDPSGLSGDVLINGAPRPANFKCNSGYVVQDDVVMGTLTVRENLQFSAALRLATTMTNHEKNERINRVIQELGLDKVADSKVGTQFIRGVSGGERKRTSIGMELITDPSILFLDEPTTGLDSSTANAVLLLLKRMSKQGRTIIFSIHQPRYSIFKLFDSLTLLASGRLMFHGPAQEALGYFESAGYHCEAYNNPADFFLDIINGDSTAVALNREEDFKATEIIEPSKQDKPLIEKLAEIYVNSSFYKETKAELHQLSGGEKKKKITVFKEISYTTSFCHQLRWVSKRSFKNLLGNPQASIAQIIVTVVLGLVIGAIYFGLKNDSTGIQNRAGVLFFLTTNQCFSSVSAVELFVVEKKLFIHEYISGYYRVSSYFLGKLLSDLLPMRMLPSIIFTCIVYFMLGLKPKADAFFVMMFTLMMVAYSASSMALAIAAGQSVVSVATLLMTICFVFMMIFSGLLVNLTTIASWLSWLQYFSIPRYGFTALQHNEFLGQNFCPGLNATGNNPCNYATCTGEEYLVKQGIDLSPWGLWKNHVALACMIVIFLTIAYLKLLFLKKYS

C[C@]12C=CC(=O)C=C1CC[C@@H]1[C@@H]2C(=O)C[C@@]2(C)[C@H]1CC[C@]2(O)C(=O)CO
active: [3] 50 µM | [7] 50 µM
not listed: [17] | [18]
inactive: all other assays above

Cc1cccc(C)c1O
not listed: [8] | [18]
inactive: all other assays above

NCCO
not listed: [7] | [16]
inactive: all other assays above

C1CCC(SSC2CCCCC2)CC1
not listed: [7]
inactive: all other assays above

Cc1ccc(C(C)C)c(O)c1
not listed: [16] | [17] | [18]
inactive: all other assays above

Cc1oc(-c2ccccc2)nc1CCOc1cccc2c1ccn2CCC(=O)O
active: [1] 75.2 µM | [3] 81.3 µM | [4] 75.8 µM | [6] 93.7 µM | [8] 40.2 µM | [18] 38.7 µM | [9] 63 µM | [11] 50 µM | [13] 80.8 µM | BCL2L11 (gene 10018) 14.1 µM | [14] 80.7 µM | [15] 86.3 µM
inactive: [2] | [7] | [10] | [12] | [16] | Caspase-3 (Homo sapiens)

Nc1ccc2c(c1)C(=O)c1ccccc1C2=O
active: [2] 3 µM | [4] 9.75 µM | [6] 4.81 µM | [8] 10.4 µM | [11] 15 µM | [13] 22.8 µM | [14] 5.42 µM
not listed: [16] | [18]
inactive: all other assays above

O=c1[nH]cc(F)c(=O)[nH]1
active: [6] 64 µM | [14] 70.9 µM
not listed: [5] | [18]
inactive: all other assays above

CC(=O)OC/C=C(\C)CCC=C(C)C
not listed: [17]
inactive: all other assays above

Nc1ccc(S(=O)(=O)c2ccc(N)cc2)cc1
not listed: [7] | [8] | [17] | [18]
inactive: all other assays above

C=CCOC(=O)c1ccccc1C(=O)OCC=C
not listed: [7] | [16]
inactive: all other assays above

CCCCCCCC=O
not listed: [18]
inactive: all other assays above

Oc1ccc2c(c1)OC[C@@H](N1CCC(O)(c3ccc(F)cc3)CC1)[C@H]2O
not listed: [8] | [16] | [17] | [18]
inactive: all other assays above

CC(C)(C)c1cc(O)c(C(C)(C)C)cc1O
active: [1] 50 µM | [3] 90.3 µM | [6] 72.7 µM | [7] 85.9 µM | [9] 90.8 µM | [12] 76.7 µM | [13] 77.7 µM | [16] 84.3 µM | Caspase-3 (Homo sapiens) 79.4 µM
inactive: [2] | [4] | [8] | [18] | [10] | [11] | BCL2L11 (gene 10018) | [14] | [15]

COc1cc(S(=O)(=O)O)c(C)cc1N=Nc1c(O)ccc2cc(S(=O)(=O)O)ccc12
not listed: [5] | [14] | [18]
inactive: all other assays above

From PubChem BioAssay (EPA / NIEHS)
